The test system of assay [1] is XIP peptide (Xip251-270) binding. Kind of assay: XIP fragment 251-270 binding compounds – biochemical, small-molecule microarray, fluorescence 635/667 nm, 0.1 µg/mL protein, primary screen (AID 1182). The note with it: fluorescent protein binding, 635 nm, higher = more signal, called active from +8 up or from −8 down.
The next assay deals with XIP peptide (Xip251-270). Briefly: compounds binding XIP fragment 251-270 – biochemical, small-molecule microarray, fluorescence 635/667 nm, 0.5 µg/mL protein, primary screen (AID 1183). The note with it: fluorescence 635 nm, higher = more signal.
Assay [2] in a line: blood-stage malaria parasite viability loss – strain 3D7, DAPI fluorescence, 100 nL, primary screen (AID 1184).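 Also: parasites grown inside human red blood cells in medium with human serum.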 The note with it: P. falciparum 3D7 growth, 3 d, higher = more signal.
In assay [3] the target is Homeobox protein Hox-A13 (Mus musculus) (UniProt Q62424). Kind of assay: disruptors of Hoxa13 oligonucleotide interaction – biochemical, fluorescence polarization, labeled oligonucleotide, primary screen (AID 1185). As to conditions: Hoxa13:DNA binding, 15 min, higher = more signal, called active from +8 up or from −8 down.
The nature of assay [4]: blockers of DNA damage checkpoint Chk1 activation – imaging, HeLa, hydroxyurea, phospho-Chk1 antibody, percent positive cells, primary screen (AID 1186). As to conditions: hydroxyurea-induced phospho-Chk1 immunofluorescence imaging, higher = more signal.
Assay [5] can be described thus: blockers of DNA damage checkpoint Chk1 activation – imaging, HeLa, hydroxyurea, phospho-Chk1 nuclear intensity, primary screen (AID 1187). As to conditions: hydroxyurea-induced phospho-Chk1 immunofluorescence imaging, higher = more signal.

Calls of active or inactive are those of the source. Unless noted, no rule for the calls is given here.

Sequence of Homeobox protein Hox-A13 (Mus musculus) (Q62424 whole entry, looked up): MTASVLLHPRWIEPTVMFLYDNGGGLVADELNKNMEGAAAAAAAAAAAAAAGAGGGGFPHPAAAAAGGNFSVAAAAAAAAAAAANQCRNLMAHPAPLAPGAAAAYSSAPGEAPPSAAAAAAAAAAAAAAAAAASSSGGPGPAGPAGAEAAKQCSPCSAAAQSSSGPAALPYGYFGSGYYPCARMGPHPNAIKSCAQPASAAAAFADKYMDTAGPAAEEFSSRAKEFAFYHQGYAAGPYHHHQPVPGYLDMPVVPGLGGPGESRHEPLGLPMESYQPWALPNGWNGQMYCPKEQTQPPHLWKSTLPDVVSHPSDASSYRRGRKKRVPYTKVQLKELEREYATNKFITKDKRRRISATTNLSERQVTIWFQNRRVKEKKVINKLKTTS

Consider `CN(C)CCCC[C@@H]1NC(=O)[C@@H]2C[C@H](C(=O)NCCCCCN)[C@H](c3ccc(O)cc3)N2C1=O`, for which the composite z-score is 0.633 (inactive) in assay [1] and 0.433 in the assay with XIP peptide (Xip251-270). Further, the z-score in assay [2] is 0.336; in assay [3], -1.21 (inactive); in assay [4] it was -0.538 (inactive); in assay [5] it was -0.472 (inactive).

Consider `COC(=O)C(CC#Cc1ccc2c(c1)[C@]1(C(=O)N2)[C@H](C(=O)N2CCCCCCC2)[C@H]2C(=O)O[C@H](c3ccccc3)[C@H](c3ccccc3)N2[C@@H]1c1ccccc1OCCO)C(=O)OC`, for which the composite z-score is 8 (inactive) in assay [1] and 1.04 in the assay with XIP peptide (Xip251-270). Further, the z-score in assay [2] was -2.21; in assay [3], 1.03 (inactive); in assay [4], 0.0041 (inactive); in assay [5], 0.0484 (inactive).

For `CN(C)CCCCCCNC(=O)[C@@H]1C[C@@H]2C(=O)N[C@@H](Cc3ccccc3)C(=O)N2[C@@H]1c1cccc(OCCO)c1`, the composite z-score in assay [1] was 2.15 (inactive); in the assay on XIP peptide (Xip251-270), 0.809. Further, the z-score in assay [2] is 0.526; in assay [3], -4.13 (inactive); in assay [4], 0.0258 (inactive); in assay [5], -0.024 (inactive).

Consider `C=C[C@H](C)[C@H](OC(=O)Nc1ccc(OC)cc1)c1ccc(O)c2ccccc12`, for which the composite z-score was 0.79 (inactive) in assay [1] and -0.147 with XIP peptide (Xip251-270). Moreover, the z-score is -0.767 in assay [2], -4.27 (inactive) in assay [3], -0.33 (inactive) in assay [4] and -0.382 (inactive) in assay [5].

Take `O=C1O[C@@H](c2ccccc2)[C@@H](c2ccccc2)N2[C@@H](c3ccccc3OCCO)[C@]3(C(=O)Nc4ccc(C#CC5(O)CCCCCC5)cc43)[C@@H](C(=O)NC[C@H](O)c3ccccc3)[C@H]12`: the results for the composite z-score (in assay [1]; in the assay with XIP peptide (Xip251-270)) were 0.487 (inactive) and 0.76, respectively. Further, the z-score in assay [2] was -1.96; in assay [3] it was -2.71 (inactive); in assay [4], -0.213 (inactive); in assay [5], 0.0361 (inactive).

Regarding `O=C1C2C=CC(C(O)c3cccc4ccccc34)N(n3cnnc3)C2C(=O)N1Cc1ccccc1` (configuration not stated), the composite z-score was -0.0195 (inactive) in assay [1] and -0.633 with XIP peptide (Xip251-270). For the same molecule, the z-score in assay [2] is -0.206; in assay [3], -1.86 (inactive); in assay [4], 0.993 (inactive); in assay [5], -0.055 (inactive).

As to `COc1ccc([Si](C)(C)[C@@H]2[C@@H](CC(=O)N3Cc4ccccc4C[C@H]3CO)O[C@]3(C(=O)N(Cc4cccc(N5C(=O)COc6ccccc65)c4)c4ccccc43)[C@H]2C)cc1`, the composite z-score in assay [1] is 1.16 (inactive); with XIP peptide (Xip251-270), 0.778. Also, the z-score was -2.79 in assay [2], -0.616 (inactive) in assay [3], -0.635 (inactive) in assay [4] and -0.0275 (inactive) in assay [5].

For `C=C(COC)C(=O)CC[C@@H](OC(=O)c1ccccc1-c1ccccc1C(=O)O)c1ccc(CO)o1`, the composite z-score in assay [1] is -0.5 (inactive); in the assay on XIP peptide (Xip251-270) it was 0.633. For the same molecule, the z-score in assay [2] was 1.47; in assay [3], -4.32 (inactive); in assay [4], 1.37 (inactive); in assay [5], 0.477 (inactive).

With `COc1cc2c(cc1O)C(c1ccc(CN3CCCC3)cc1)N(Cc1sc3ccccc3c1Cl)CC2` (configuration not stated), the composite z-score in assay [1] was 0.656 (inactive); in the assay with XIP peptide (Xip251-270), 0.879. The z-score in assay [2] was -1.58; in assay [3], -5.24 (inactive); in assay [4], 0.356 (inactive); in assay [5] it was 0.653 (inactive).

As to `COc1ccc([Si](C)(C)[C@H]2[C@H](CC(=O)N(CCO)Cc3ccccc3)O[C@@]3(C(=O)N(Cc4cccc(N5C(=O)c6cccc7cccc5c67)c4)c4ccccc43)[C@@H]2C)cc1`, the composite z-score in assay [1] is 0.719 (inactive); in the assay with XIP peptide (Xip251-270), 0.6. Also, the z-score in assay [2] was -2.72; in assay [3] it was -1.4 (inactive); in assay [4], -1.31 (inactive); in assay [5], -1.11 (inactive).

On to `CC(C)N1C(=O)c2ccccc2[C@](C)(C(=O)NCCCN(C)C)[C@@H]1c1ccc(CO)cc1`, for which the results for the composite z-score (in assay [1]; in the assay with XIP peptide (Xip251-270)) were 0.289 (inactive) and 0.431, respectively. The z-score in assay [2] is 0.191; in assay [3] it was -1.73 (inactive); in assay [4], 0.0165 (inactive); in assay [5], 0.149 (inactive).

Regarding `O=c1cccc(-c2cccc3ccccc23)o1`, the figures for the composite z-score (in assay [1]; with XIP peptide (Xip251-270)) were -0.738 (inactive) and 0.454, respectively. Further, the z-score was -0.796 in assay [2], -1.69 (inactive) in assay [3], -0.715 (inactive) in assay [4] and -1.06 (inactive) in assay [5].

Consider `COCCCNC(=O)[C@@]1(C)c2ccccc2C(=O)N(Cc2ccccc2)[C@H]1c1ccc(CO)cc1`, for which the composite z-score is 0.132 (inactive) in assay [1] and 0.947 in the assay on XIP peptide (Xip251-270). The z-score in assay [2] is -1.35; in assay [3] it was -1.86 (inactive); in assay [4] it was -0.258 (inactive); in assay [5] it was -0.432 (inactive).

For the molecule `NC(=O)[C@@]1(CCS(=O)(=O)c2ccccc2)N=C(c2ccc(OCCCO)cc2)O[C@H]1c1ccccc1`, the composite z-score in assay [1] is 1.11 (inactive); in the assay on XIP peptide (Xip251-270), 0.863. Moreover, the z-score in assay [2] was -1.9; in assay [3] it was -6.86 (inactive); in assay [4] it was 0.0218 (inactive); in assay [5], 0.56 (inactive).

On to `C=CCN1Cc2ccccc2C[C@@]2(COC(c3ccc(OCCCO)cc3)=N2)C1=O`, for which the composite z-score in assay [1] is 0.415 (inactive); in the assay with XIP peptide (Xip251-270) it was 0.793. For the same molecule, the z-score in assay [2] was -1.85; in assay [3], -3.96 (inactive); in assay [4], -0.221 (inactive); in assay [5], -0.208 (inactive).

Regarding `CC(C)C(O)C1C=CC2C(=O)N(C)C(=O)C2N1N1CCCCC1` (configuration not stated), the figures for the composite z-score (in assay [1]; with XIP peptide (Xip251-270)) were -0.335 (inactive) and 0.855, respectively. In addition, the z-score in assay [2] was 0.998; in assay [3] it was -4.51 (inactive); in assay [4] it was 0.604 (inactive); in assay [5], 0.171 (inactive).

Turning to `C=C[C@H](C)[C@H](O)c1ccc(OCCO)cc1`, the composite z-score was -0.199 (inactive) in assay [1] and -0.143 in the assay on XIP peptide (Xip251-270). For the same molecule, the z-score in assay [2] was -0.996; in assay [3], -0.499 (inactive); in assay [4] it was -0.82 (inactive); in assay [5], -0.216 (inactive).

The record behind these values is PubChem BioAssay.
